Measured values published in PubChem BioAssay (EPA / NIEHS).
“And” between values parts separate entries of the source, which are not always exact repeats. Identical values can stand only once. Inconclusive results are not listed. More than one record can exist for a structure, and the calls need not agree. The source made the active and inactive calls. Rule for the calls, unless noted: active = hit-call score of the fitted dose curve at least 0.9, where 1 is the maximum; inactive = score below 0.9. Peptide text beside a SMILES is read from it.

System: DIO2 (gene 1734)
Test: CCTE_GLTED_hDIO2: CCTE's human Deiodinase 2 (DIO2) Inhibition Assay, Great Lakes Toxicology and Ecology Division (GLTED) Lab (AID 2284050; active = hit-call score of the fitted dose curve at least 0.9, where 1 is the maximum)
Outline: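 Inhibition is judged by reduced iodide release: uninhibited human DIO2 frees iodide from substrate over 3 h, measured afterward by Sandell-Kolthoff colorimetry. Iodinated chemicals or nitrite, iron and thiocyanate may interfere.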

| SMILES | AC50 |
| --- | --- |
| CCCCCCCOC(=O)c1ccc(O)cc1 | 106 µM (active) |
| CCCCCCCCCCCCc1ccc(O)cc1 | 69.7 µM (active) |
| O=C(O)c1cc(O)c2ccccc2c1O | 51 µM (active) |
| CCCCCCCCCCCCCCCCCCOS(=O)(=O)O | 40.6 µM (active) |
| O=c1c(O)c(-c2ccc(O)cc2O)oc2cc(O)cc(O)c12 | 55.4 µM (active) |
| CCCCC/C=C\C/C=C\CCCCCCCC(=O)O | 36.8 µM (active) |
| C/C=C/C=C/CCCCCCCO | 19.9 µM (active) |

System: not listed separately
Test: CCTE_Shafer_MEA_dev_spike_duration_mean: CCTE's Neural Network Formation Assay for Mean Spike Duration, Shafer Lab (AID 2284051);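 note: mean network spike duration pooled as area under curve over DIV 5 to 12 recordings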;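 for AC50: potency for a decrease in mean network spike duration versus DMSO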
Outline: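 Spontaneous activity was recorded on days 5, 7, 9 and 12 from rat cortical cultures grown on microelectrode arrays and dosed continuously from day 0, with media and compound renewed after the DIV 5 and 9 recordings. Network-spike duration was collapsed by area under the curve.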

| SMILES | outcome | AC50 |
| --- | --- | --- |
| Cc1noc(NS(=O)(=O)c2ccc(N)cc2)c1C | inactive |  |
| C[N+](C)(C)CCCNS(=O)(=O)C(F)(F)C(F)(F)C(F)(F)C(F)(F)C(F)(F)C(F)(F)C(F)(F)C(F)(F)F | inactive | 2.58 µM (active) |
| CCCCNS(=O)(=O)c1ccccc1 |  | 50.5 µM (active) |
| COC(=O)[C@H](Cc1ccccc1)NC(=O)[C@@H](N)CC(=O)O (H-Asp-Phe-OMe) | inactive |  |
| Cc1c(C(=O)c2c[nH]n(C)c2=O)ccc(S(C)(=O)=O)c1C1=NOCC1 | inactive |  |

System: not listed separately
Test: CCTE_Shafer_MEA_dev_network_spike_duration_std: CCTE's Neural Network Formation Assay for Standard Deviation of Network Spike Duration, Shafer Lab (AID 2284052);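 note: hits are decreases in network spike duration SD versus DMSO vehicle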
Protocol: CCTE_Shafer_MEA_dev assay is conducted using Axion Biosystems 48 well microelectrode array (MEA) plates and Maestro recording system. Each well of the MEA plate contains a grid of 16 microelectrodes embedded in the culture surface. Electrically active cells, such as neurons, can be cultured over the electrodes, and electrical activity in these cells can be recorded extracellularly. The spontaneous firing of neurons is captured from each electrode on a microsecond timescale providing both temporally and spatially precise data. […] The CCTE_Shafer_MEA_dev assay uses primary cultures of rat cortical neurons. Recordings are made on days post-plating 5, 7, 9 and 12. As these cultures mature over time, neural networks develop functional activity and form cohesive networks in which electrical activity can be highly coordinated. CCTE_Shafer_MEA_dev_network_spike_duration_std is 1 of 19 assay components of the CCTE_Shafer_MEA_dev assay. It measures the standard deviation of the duration of network spikes (temporally-clustered groups of action potential firing across multiple electrodes) during a recording in a microelectrode array (MEA) using Axion Biosystems Maestro 768 channel amplifier with the AxIS adaptive spike detector. To collapse across multiple recordings made on days post-plating 5, 7, 9 and 12, the trapezoidal area-under-the-curve of the component is calculated.Data from the assay component CCTE_Shafer_MEA_dev_network_spike_duration_std was analyzed into 1 assay endpoint. This assay endpoint, CCTE_Shafer_MEA_dev_network_spike_duration_std, was analyzed in the negative analysis fitting direction relative to DMSO as the negative control and baseline of activity. Using a type of functional reporter, gain or loss-of-signal activity can be used to understand electrical activity.
On the day prior to culture, each well was coated thoroughly with 150 uL of 0.05% polyethyleneimine (PEI, Sigma Cat P3143) in 50 mM HEPES (Sigma Cat H7523) at a pH of 8. The plate was incubated at 37C for one hour. PEI was rinsed out with 500 uL of sterile water three times. Plates were stored at 4C until the day of culture. This culture was plated at a seeding density of 1.5 x 10^5 cells/well on a 48-well MEA plate, prepared as described above. Cells were administered via a 25 uL media/laminin ([…]; Sigma Cat L2020-1MG) drop directly onto the microelectrode array, as adding the cells with the laminin results in better attachment than pre-coating with laminin. After 2 hours, an additional 475 uL of cortical media was added and the cells returned to the incubator. Exposure starts at day 0 of plating and is continued over twelve days of network development until the experiment is terminated. Cells are fed with fresh medium on DIV 5 and 9, following the recordings on those days. The entire volume of media in the well is exchanged and any vehicle or compound treatment is renewed. Complete details are found in OP-NHEERL/ISTD/SBB/TJS/2015-03-r0 (available on request, email shafer.tim@epa.gov). Measurement of the electrical activity is non-invasive, and recordings can be made from the same plate over multiple different days of the culture. In cortical neurons, this allows for the measurement of extracellular action potentials over the period during which networks form in the MEA plate.

| SMILES | outcome |
| --- | --- |
| Cc1noc(NS(=O)(=O)c2ccc(N)cc2)c1C | inactive |
| C[N+](C)(C)CCCNS(=O)(=O)C(F)(F)C(F)(F)C(F)(F)C(F)(F)C(F)(F)C(F)(F)C(F)(F)C(F)(F)F | inactive |
| CCCCNS(=O)(=O)c1ccccc1 | inactive |
| COC(=O)[C@H](Cc1ccccc1)NC(=O)[C@@H](N)CC(=O)O (H-Asp-Phe-OMe) | inactive |
| Cc1c(C(=O)c2c[nH]n(C)c2=O)ccc(S(C)(=O)=O)c1C1=NOCC1 | inactive |

System: not listed separately
Test: CCTE_Shafer_MEA_dev_per_network_spike_spike_number_mean: CCTE's Neural Network Formation Assay for Mean Number of Spikes in a Network Spike, Shafer Lab (AID 2284053);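 for AC50: fitted as decrease in spikes per network spike relative to DMSO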
Outline: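 Mean spike count within each network spike, taken in a 0.05 s window at its peak, was recorded on days 5, 7, 9 and 12 and integrated as trapezoidal area under the curve. Rat cortical cultures on MEA plates received continuous compound from day 0, refreshed at medium changes on DIV 5 and 9.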

| SMILES | outcome | AC50 |
| --- | --- | --- |
| Cc1noc(NS(=O)(=O)c2ccc(N)cc2)c1C | inactive |  |
| C[N+](C)(C)CCCNS(=O)(=O)C(F)(F)C(F)(F)C(F)(F)C(F)(F)C(F)(F)C(F)(F)C(F)(F)C(F)(F)F |  | 901 nM (active) and 1.36 µM (active) |
| CCCCNS(=O)(=O)c1ccccc1 | inactive |  |
| COC(=O)[C@H](Cc1ccccc1)NC(=O)[C@@H](N)CC(=O)O (H-Asp-Phe-OMe) | inactive |  |
| Cc1c(C(=O)c2c[nH]n(C)c2=O)ccc(S(C)(=O)=O)c1C1=NOCC1 | inactive |  |

System: not listed separately
Test: CCTE_Shafer_MEA_dev_per_network_spike_spike_percent: CCTE's Neural Network Formation Assay for Percent of Spikes in a Network Spike, Shafer Lab (AID 2284054)
Outline: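 Read-out: percent of spikes falling in a 0.05 s window at network-spike peak, from spontaneous MEA recordings on days 5, 7, 9 and 12; trapezoidal AUC; loss of signal versus DMSO. Rat cortical cultures, compound present throughout.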

| SMILES | outcome | AC50 |
| --- | --- | --- |
| Cc1noc(NS(=O)(=O)c2ccc(N)cc2)c1C | inactive |  |
| C[N+](C)(C)CCCNS(=O)(=O)C(F)(F)C(F)(F)C(F)(F)C(F)(F)C(F)(F)C(F)(F)C(F)(F)C(F)(F)F | inactive | 2.55 µM (active) |
| CCCCNS(=O)(=O)c1ccccc1 | inactive |  |
| COC(=O)[C@H](Cc1ccccc1)NC(=O)[C@@H](N)CC(=O)O (H-Asp-Phe-OMe) | inactive |  |
| Cc1c(C(=O)c2c[nH]n(C)c2=O)ccc(S(C)(=O)=O)c1C1=NOCC1 | inactive |  |

System: DIO3 (gene 1735)
Test: CCTE_GLTED_hDIO3: CCTE's human Deiodinase 3 (DIO3) Inhibition Assay, Great Lakes Toxicology and Ecology Division (GLTED) Lab (AID 2284055; active = hit-call score of the fitted dose curve at least 0.9, where 1 is the maximum;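 note: potency is for inhibition seen as loss of released iodide signal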)
Outline: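 Human type 3 deiodinase, expressed via adenovirus system, was exposed to test chemicals for 3 hours in a cell-free format. Released iodide was then determined spectrophotometrically by Sandell-Kolthoff; plates ran in triplicate.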

| SMILES | AC50 |
| --- | --- |
| CCCCCCCOC(=O)c1ccc(O)cc1 | 80.8 µM (active) |
| CCCCCCCCCCCCc1ccc(O)cc1 | 11.2 µM (active) |
| O=C(O)c1cc(O)c2ccccc2c1O | 54.1 µM (active) |
| CCCCCCCCCCCCCCCCCCOS(=O)(=O)O | 3.04 µM (active) |
| O=c1c(O)c(-c2ccc(O)cc2O)oc2cc(O)cc(O)c12 | 33.5 µM (active) |
| CCCCC/C=C\C/C=C\CCCCCCCC(=O)O | 16.9 µM (active) |
| C/C=C/C=C/CCCCCCCO | 16.4 µM (active) |

System: not listed separately
Test: CCTE_Shafer_MEA_dev_LDH: CCTE's Lactate Dehydrogenase Assay for Cytotoxicity in the Neural Network Formation Assay, Shafer Lab (AID 2284068; active = hit-call score of the fitted dose curve at least 0.9, where 1 is the maximum;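 note: exposure for twelve days from plating with re-dosing on DIV 5 and 9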)
Outline: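 Primary rat cortical neurons were cultured on PEI-coated MEA plates and exposed from plating through day 12, with compound renewed at medium changes on DIV 5 and 9. LDH activity was read spectrophotometrically; loss of signal versus DMSO indicates reduced viability.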

| SMILES | outcome | AC50 |
| --- | --- | --- |
| Cc1noc(NS(=O)(=O)c2ccc(N)cc2)c1C | inactive |  |
| C[N+](C)(C)CCCNS(=O)(=O)C(F)(F)C(F)(F)C(F)(F)C(F)(F)C(F)(F)C(F)(F)C(F)(F)C(F)(F)F |  | 15 µM (active) |
| CCCCNS(=O)(=O)c1ccccc1 | inactive |  |
| COC(=O)[C@H](Cc1ccccc1)NC(=O)[C@@H](N)CC(=O)O (H-Asp-Phe-OMe) | inactive |  |

System: not listed separately
Test: CCTE_Shafer_MEA_acute_AB: CCTE's Alamar Blue Assay for Cytotoxicity in the Neural Acute Assay, Shafer Lab (AID 2284069; active = hit-call score of the fitted dose curve at least 0.9, where 1 is the maximum;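 note: active compounds lower the viability signal compared with DMSO wells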)
Outline: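 Resazurin reduction (CellTiter Blue, 1:6 in fresh medium) read at ex 544/em 590 nm marks viability loss relative to DMSO. Cells: primary rat cortical neuron networks on microelectrode arrays, treated after baseline recording at 13 or 15 days in vitro.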

| SMILES | outcome |
| --- | --- |
| c1ccc(Nc2cccc3ccccc23)cc1 | inactive |
| Nc1cccc(N)n1 | inactive |
| CC(CCC(=O)O)(c1ccc(O)cc1)c1ccc(O)cc1 | inactive |
| Cc1c(C(=O)c2c[nH]n(C)c2=O)ccc(S(C)(=O)=O)c1C1=NOCC1 | inactive |
| C1CNCCN1 | inactive |

System: not listed separately
Test: CCTE_Shafer_MEA_dev_AB: CCTE's Alamar Blue Assay for Cytotoxicity in the Neural Network Formation Assay, Shafer Lab (AID 2284083; active = hit-call score of the fitted dose curve at least 0.9, where 1 is the maximum;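 note: resazurin reduction fluorescence as viability of cultured neurons; twelve days of exposure from plating with re-dosing on DIV 5 and 9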)
Outline: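 Resazurin fluorescence, relative to DMSO, gauges viability after twelve days of exposure that began at plating of rat cortical neurons (1.5 x 10^5 cells/well, 48-well MEA); treatment renewed with full medium exchange on DIV 5 and 9.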

| SMILES | outcome | AC50 |
| --- | --- | --- |
| Cc1noc(NS(=O)(=O)c2ccc(N)cc2)c1C | inactive |  |
| C[N+](C)(C)CCCNS(=O)(=O)C(F)(F)C(F)(F)C(F)(F)C(F)(F)C(F)(F)C(F)(F)C(F)(F)C(F)(F)F |  | 15 µM (active) and 7.64 µM (active) |
| CCCCNS(=O)(=O)c1ccccc1 | inactive |  |
| COC(=O)[C@H](Cc1ccccc1)NC(=O)[C@@H](N)CC(=O)O (H-Asp-Phe-OMe) | inactive |  |
| Cc1c(C(=O)c2c[nH]n(C)c2=O)ccc(S(C)(=O)=O)c1C1=NOCC1 | inactive |  |

System: not listed separately
Test: CCTE_Shafer_MEA_dev_mutual_information_norm: CCTE's Neural Network Formation Assay for Mutual Information Normalization, Shafer Lab (AID 2284091);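 for AC50: mutual information between electrodes summarised as area under curve across four recording days; potency is for a decrease in mutual information relative to DMSO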
Outline: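 Neurons from rat cortex were seeded at 1.5 x 10^5 cells/well onto PEI-coated MEAs in a laminin drop, then exposed to compound from day 0 for twelve days. Network recordings on four days gave mutual information, summarised by AUC relative to DMSO.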

| SMILES | outcome | AC50 |
| --- | --- | --- |
| Cc1noc(NS(=O)(=O)c2ccc(N)cc2)c1C | inactive |  |
| C[N+](C)(C)CCCNS(=O)(=O)C(F)(F)C(F)(F)C(F)(F)C(F)(F)C(F)(F)C(F)(F)C(F)(F)C(F)(F)F |  | 906 nM (active) and 914 nM (active) |
| CCCCNS(=O)(=O)c1ccccc1 | inactive |  |
| COC(=O)[C@H](Cc1ccccc1)NC(=O)[C@@H](N)CC(=O)O (H-Asp-Phe-OMe) | inactive |  |
| Cc1c(C(=O)c2c[nH]n(C)c2=O)ccc(S(C)(=O)=O)c1C1=NOCC1 | inactive |  |
